20 compounds from PubChem BioAssay (NCATS) can be followed below.

The viability is a read-out of living cells in per cent, often relative to untreated cells.

Each structure is given as a SMILES string. Records with an inconclusive call do not appear. Unmarked numbers belong to inactive results. Activity calls are given as the source filed them. The call rests on the fitted dose curve; in most records, active means well fitted curve in the direction sought with a large enough effect; inconclusive means small, poorly fitted or top-dose-only effect, or another doubt; inactive means no such curve, though single readings can be large; an effect the other way counts as inactive or inconclusive.

Test [1] in a line: BET inhibitor-based combinations targeting novel dependencies in MECOM-rearranged (r) AML: SET-2 cell line (AID 2202231). Further: nearly all actives have a fitted effect of over 35% in size.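 On viability: plate controls were DMSO treated cells for no effect and wells without cells for full effect.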 To be noted: SET-2 AML cells viability, CellTiter-Glo luminescence, 48 h; viability: stronger effect = lower value, concentration not given here. Put shortly: (§1)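 Readout: CellTiter-Glo luminescence. Exposure: 48 h, 11 concentrations, 500 cells/well. Metric: AUC and within-line Z-AUC after DMSO/empty-well normalization.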

Test [2] is described as follows: BET inhibitor-based combinations targeting novel dependencies in MECOM-rearranged (r) AML: OCI-AML3 cell line (AID 2202232). Further: nearly all actives have a fitted effect of over 35% in size. The settings on record: Potency: OCI-AML3 viability. Put shortly:
as §1

A short description of test [3]: BET inhibitor-based combinations targeting novel dependencies in MECOM-rearranged (r) AML: MV-4-11 cell line (AID 2202233). Further: nearly all actives have a fitted effect of over 45% in size. Put shortly:
(§2)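 Seeding density was 500 cells/well, and drug exposure lasted 48 hr under standard culture conditions. Read-out used CellTiter-Glo reagent with a 15 min room-temperature incubation before luminescence measurement; AUC and Z-AUC summarize the normalized responses.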

Test [4] can be described thus: BET inhibitor-based combinations targeting novel dependencies in MECOM-rearranged (r) AML: HNT-34 cell line (AID 2202234). Further: nearly all actives have a fitted effect of over 35% in size. The method, boiled down: as §2
Test [5] can be described thus: BET inhibitor-based combinations targeting novel dependencies in MECOM-rearranged (r) AML: UCSD-AML1 cell line (AID 2202235). Further: nearly all actives have a fitted effect of over 40% in size. Put shortly: as §2
The nature of test [6]: BET inhibitor-based combinations targeting novel dependencies in MECOM-rearranged (r) AML: AML-191 cell line (AID 2202236; further: nearly all actives have a fitted effect of over 35% in size). The method, boiled down: as §1
The nature of test [7]: BET inhibitor-based combinations targeting novel dependencies in MECOM-rearranged (r) AML: AML-194 cell line (AID 2202237; further: nearly all actives have a fitted effect of over 40% in size). Put shortly:
as §1
Potency means the concentration at half of the fitted maximal effect.

On to `CCOC(=O)CCNc1cc(N2CCc3ccccc3CC2)nc(-c2ccccn2)n1`, for which the Potency was 3.72 µM (active) in test [1]; 14.8 µM (active) in test [2]; 8.33 µM (active) in test [3]; 2.35 µM (active) in test [4]; 3.32 µM (active) in test [5]; 2.95 µM (active) in test [6]. In test [7], the Potency was 2.95 µM (active).
With `CN1N=C(N)c2cn([C@@H]3O[C@H](COP(=O)(O)O)[C@@H](O)[C@@H]3O)c3ncnc1c23`, the Potency was 2.63 µM (active) in test [1]; 1.32 µM (active) in test [2]; 0.525 µM (active) in test [3]; 0.468 µM (active) in test [4]; 1.18 µM (active) in test [5]; 2.35 µM (active) in test [6]. Further, the Potency in test [7] is 1.66 µM (active).
With `CCN(CC)CCNc1ccc(C)c2sc3ccccc3c(=O)c12`, the Potency in test [1] is 18.6 µM (active); in test [2] it was 14.8 µM (active); in test [3] it was 7.42 µM (active); in test [4], 16.6 µM (active); in test [5], 16.6 µM (active); in test [6], 16.6 µM (active). Besides, in test [7], the Potency was 16.6 µM (active).
`C=CC(=O)N1CCc2ccc(-n3c(=O)ccc4cnc5ccc(-c6cnn(C)c6)cc5c43)cc21`: the Potency in test [1] is 0.456 µM (active); in test [2], 0.363 µM (active); in test [3], 0.288 µM (active); in test [4], 0.407 µM (active); in test [5], 0.229 µM (active); in test [6], 0.812 µM (active). For the same compound, the Potency in test [7] was 0.574 µM (active).
For `Nc1cc(COc2c(Cl)cc(C[C@H](N)C(=O)O)cc2Cl)c2oc(-c3ccccc3)nc2c1`, the Potency in test [1] is 11.8 µM (active); in test [2], 13.2 µM (active); in test [3], 10.5 µM (active); in test [6], 20.9 µM (active). Moreover, the Potency result in test [4], in test [5] and in test [7] was “inactive” each time.
As for `C[N+](C)(C)CC(=O)O`, the viability in test [1] is 112%. Further, the Potency entry in test [2], in test [3], in test [4], in test [5] and in test [7] was “inactive” in each case.
Turning to `CNCCCOc1cc(F)c(-c2c(Cl)nc3ncnn3c2N[C@@H](C)C(F)(F)F)c(F)c1`, the Potency in test [1] was 0.148 µM (active); in test [2], 0.0833 µM (active); in test [3], 0.0934 µM (active); in test [4], 0.0742 µM (active); in test [5] it was 0.118 µM (active); in test [7] it was 0.105 µM (active).
Consider `C/C=C/C/C=C/CCC(=O)[C@H]1O[C@H]1C(N)=O`, for which the Potency in test [1] was 20.9 µM (active); in test [2], 11.8 µM (active); in test [3], 20.9 µM (active); in test [4], 14.8 µM (active); in test [5], 20.9 µM (active); in test [7], 26.3 µM (active).
For `Cc1ccc(Sc2ccccc2N2CCNCC2)c(C)c1`, the Potency in test [1] was 18.6 µM (active); in test [2] it was 20.9 µM (active); in test [3], 20.9 µM (active); in test [4] it was 16.6 µM (active); in test [5], 16.6 µM (active); in test [7], 11.8 µM (active).
With `CN(C)N=Nc1nc[nH]c1C(N)=O`, the Potency in test [1] was 16.6 µM (active); in test [3] it was 9.34 µM (active); in test [6] it was 14.8 µM (active). Besides, the Potency result in test [2], in test [4], in test [5] and in test [7] was “inactive” throughout.
On to `CCCCCCCOc1ccc(CCC(N)(CO)CO)cc1C(F)(F)F`, for which the Potency was 18.6 µM (active) in test [1]; 16.6 µM (active) in test [2]; 14.8 µM (active) in test [3]; 14.8 µM (active) in test [4]; 10.5 µM (active) in test [5]; 18.6 µM (active) in test [6]. Also, the Potency in test [7] was 14.8 µM (active).
Regarding `C[C@@H]1[C@H](O)[C@@H](C)/C=C/C=C/C=C/C=C/C=C/C=C/C=C/[C@H](O[C@@H]2O[C@H](C)[C@@H](O)[C@H](N)[C@@H]2O)C[C@@H]2O[C@](O)(C[C@@H](O)C[C@@H](O)[C@H](O)CC[C@@H](O)C[C@@H](O)CC(=O)O[C@H]1C)C[C@H](O)[C@H]2C(=O)O`, the viability in test [1] was 112%. Besides, the Potency result in test [2], in test [4], in test [5], in test [6] and in test [7] was “inactive” in each case. Further, in test [3], the Potency was 23.5 µM (active).
In the case of `C[C@H]1O[C@H](O[C@H]2[C@H](O)[C@@H](O)[C@@H](O[C@H]3[C@H](O)[C@@H](O)C(O)O[C@@H]3CO)O[C@@H]2CO)[C@H](O)[C@@H](O)[C@@H]1N[C@H]1C=C(CO)[C@@H](O)[C@H](O)[C@H]1O` (stereo partly drawn), the viability in test [1] is 101%. Also, the Potency result in test [2], in test [3], in test [4], in test [5] and in test [7] was “inactive” in each case.
Take `CC(C)(C)C(=O)N1N=CC[C@H]1c1ccccc1`: the viability in test [1] was 112%. Also, the Potency result in test [2], in test [3], in test [4], in test [5], in test [6] and in test [7] was “inactive” in each case.
Regarding `CS(=O)(=O)Nc1cc2occ(NC=O)c(=O)c2cc1Oc1ccccc1`, in test [1], the viability is 101%. Besides, the Potency entry in test [2], in test [3], in test [4], in test [5], in test [6] and in test [7] was “inactive” in each case.
Take `C[C@H]1[C@H](C)CC[C@]2(C(=O)O)CC[C@]3(C)C(=CC[C@@H]4[C@@]5(C)CC[C@H](O)C(C)(C)[C@@H]5CC[C@]43C)[C@H]12`: in test [1], the viability was 102%. The Potency result in test [2], in test [3], in test [4], in test [5], in test [6] and in test [7] was “inactive” in each case.
As for `CC(C)(CO)n1cc(C(=O)c2cncc(NC(=O)Cc3ccc(Cl)cn3)c2)c2cnc(N)nc21`, the viability in test [1] was 125%. Also, the Potency result in test [2], in test [4] and in test [5] was “inactive” in each case. In addition, the Potency in test [3] is 7.42 µM (active); in test [7], 0.0833 µM (active).
For the compound `C[C@H](CCC(=O)O)[C@H]1CC[C@H]2[C@@H]3[C@@H](O)C[C@@H]4C[C@H](O)CC[C@]4(C)[C@H]3CC[C@]12C`, the viability in test [1] was 111%. Also, the Potency result in test [2], in test [3], in test [4], in test [5] and in test [7] was “inactive” in each case.
For the compound `C[C@H](NC(=O)/C(C#N)=C/c1cccc(Br)n1)c1ccccc1`, the Potency in test [1] is 7.42 µM (active); in test [2], 4.68 µM (active); in test [3], 4.17 µM (active); in test [4] it was 4.17 µM (active); in test [5] it was 3.72 µM (active); in test [6] it was 4.68 µM (active). For the same compound, in test [7], the Potency is 9.34 µM (active).
As for `CN(C)c1ccc(C(=O)NCCCCCCC(=O)NO)cc1`, the Potency is 0.934 µM (active) in test [1]; 0.833 µM (active) in test [2]; 0.59 µM (active) in test [3]; 1.18 µM (active) in test [4]; 1.05 µM (active) in test [5]; 1.18 µM (active) in test [6]. In addition, in test [7], the Potency is 1.32 µM (active).
